Inconclusive results are not listed. A call without a number means that no potency is given here. Some compounds were tested as several samples or in several runs, with calls that do not always agree. Activity calls are given as the source filed them. Unless noted, the call rests on the fitted dose curve; in most records, active means well fitted curve in the direction sought with a large enough effect in the repeat runs; inconclusive means weak or mixed curves; inactive means no such curve, though single readings can be large; an effect the other way counts as inactive or inconclusive.
How the values were obtained:
[1] = qHTS assay to identify small molecule antagonists of the glucocorticoid receptor (GR) signaling pathway - cell viability counter screen (AID 720693); further: nearly all actives have a fitted effect of over 55% in size; further: potency means the concentration at half of the fitted maximal effect
[2] = qHTS assay for identifying genotoxic compounds that show differential cytotoxicity against isogenic chicken DT40 cell lines with known DNA damage response pathways - Rev3 mutant cell line (AID 743014); further: nearly all actives have a fitted effect of over 55% in size; further: potency means the concentration at half of the fitted maximal effect
[3] = qHTS assay for identifying genotoxic compounds that show differential cytotoxicity against isogenic chicken DT40 cell lines with known DNA damage response pathways - Rad54/Ku70 mutant cell line (AID 743015); further: nearly all actives have a fitted effect of over 60% in size; further: potency means the concentration at half of the fitted maximal effect
[4] = qHTS assay to identify small molecule antagonists of the androgen receptor (AR) signaling pathway - cell viability counter screen (AID 743033; further: nearly all actives have a fitted effect of over 45% in size; further: potency means the concentration at half of the fitted maximal effect)
[5] = qHTS assay to identify small molecule antagonists of the androgen receptor (AR) signaling pathway using the MDA cell line - cell viability counter screen (AID 743041; further: nearly all actives have a fitted effect of over 45% in size)
In short: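 Compound exposure lasted 16 h at 37C in MDA-kb2 AR-luc cells stimulated with R1881. Protease-based CellTiter-Fluor reagent was applied for the final 30 min and fluorescence measured.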

[6] = qHTS assay to identify small molecule antagonists of the thyroid receptor (TR) signaling pathway - cell viability counter screen (AID 743064); further: nearly all actives have a fitted effect of over 50% in size; further: potency means the concentration at half of the fitted maximal effect
In short: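 Rat GH3 pituitary tumor cells stably expressing two TR response elements driving luciferase were plated, rested 4 h, then dosed with library compounds and T3 (1 nM final). After 23.5 h at 37 °C, CellTiter-Fluor was added for 30 min and fluorescence recorded.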

[7] = qHTS assay to identify small molecule antagonists of the thyroid receptor (TR) signaling pathway (AID 743065); further: series mostly up to about 70 µM; nearly all actives have a fitted effect of over 55% in size
In short: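 GH3.TRE-Luc rat pituitary cells (two TREs driving luciferase) were dosed with compound, then stimulated with 1 nM T3 (final) for 23.5 h at 37 C. ONE-Glo luminescence was the read-out, with CellTiter-Fluor fluorescence as the cytotoxicity counter-screen.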

[8] = tested on: thyroid hormone receptor (rat, GH3 cells); assay: qHTS assay to identify small molecule agonists of the thyroid receptor (TR) signaling pathway (AID 743066; calls by dose curve)
[9] = target: Estrogen receptor (Homo sapiens) (UniProt P03372); assay: qHTS assay to identify small molecule antagonists of the estrogen receptor alpha (ER-alpha) signaling pathway (AID 743069; active means well fitted curve in the direction sought with a large enough effect in the signal ratio in the repeat runs, not every such curve was filed as active; the % refers to the signal ratio)
In short: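 In this cell-based reporter format, GripTite HEK293 cells harbouring ER-alpha-UAS-bla were grown overnight with 2% charcoal-stripped FBS, dosed with DMSO-dissolved compounds, then challenged with 17beta-estradiol. After 18 hr at 37C, beta-lactamase activity was detected by FRET fluorescence.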

[10] = qHTS assay to identify small molecule antagonists of the estrogen receptor alpha (ER-alpha) signaling pathway - cell viability counter screen (AID 743074; calls by dose curve; further: nearly all actives have a fitted effect of over 45% in size)
[11] = target: Estrogen receptor (Homo sapiens) (UniProt P03372); assay: qHTS assay to identify small molecule agonists of the estrogen receptor alpha (ER-alpha) signaling pathway (AID 743075; calls by dose curve)
[12] = target: Estrogen receptor (Homo sapiens) (UniProt P03372); assay: qHTS assay to identify small molecule agonists of the estrogen receptor alpha (ER-alpha) signaling pathway using the BG1 cell line (AID 743079); further: nearly all actives have a fitted effect of over 20% in size
[13] = qHTS assay to identify small molecule antagonists of the estrogen receptor alpha (ER-alpha) signaling pathway using the BG1 cell line (AID 743080; calls by dose curve;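 further: BG1 cells stimulated with 17beta-estradiol alongside compound; series mostly up to about 70 µM; nearly all actives have a fitted effect of over 25% in size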)
In short: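 Endogenous full-length ER-alpha in BG1-Luc-4E2 cells drives a stably integrated 4×ERE luciferase gene; compounds were tested against 17beta-estradiol over 21.5 h, with luminescence and multiplexed viability fluorescence recorded.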

[14] = qHTS assay to identify small molecule antagonists of the estrogen receptor alpha (ER-alpha) signaling pathway using the BG1 cell line - cell viability counter screen (AID 743081);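 further: compound given together with 17beta-estradiol as the ER stimulus; series mostly up to about 70 µM; nearly all actives have a fitted effect of over 45% in size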
Aromatase (Homo sapiens) = Aromatase (Homo sapiens) (UniProt P11511); assay: qHTS assay to identify aromatase inhibitors (AID 743083); further: nearly all actives have a fitted effect of over 55% in size; further: potency means the concentration at half of the fitted maximal effect
[15] = qHTS assay to identify aromatase inhibitors - cell viability counter screen (AID 743084)
[16] = target: Androgen receptor (Homo sapiens) (UniProt P10275); assay: qHTS assay to identify small molecule agonists of the androgen receptor (AR) signaling pathway (AID 743036; active means well fitted activation curve with a large enough effect in the signal ratio in the repeat runs, with a control signal flat, not every such curve was filed as active; the % refers to the signal ratio)
In short: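 Quantitative HTS of the Tox21 10K library in HEK293 cells bearing a stably integrated UAS-controlled beta-lactamase reporter. Compound exposure lasted 16 h at 37C. Reporter activity was detected by FRET substrate fluorescence after 2 h at room temperature.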

[17] = target: Androgen receptor (Homo sapiens) (UniProt P10275); assay: qHTS assay to identify small molecule agonists of the androgen receptor (AR) signaling pathway using the MDA cell line (AID 743040; further: nearly all actives have a fitted effect of over 20% in size)
In short: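 Testing was done with the MDA-kb2 AR-luc line, a human breast carcinoma stably transfected with MMTV-luciferase containing AR and GR response elements. Cells were exposed 16 h at 37C before ONE-Glo luminescence detection.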

[18] = target: Androgen receptor (Homo sapiens) (UniProt P10275); assay: qHTS assay to identify small molecule antagonists of the androgen receptor (AR) signaling pathway using the MDA cell line (AID 743042; further: nearly all actives have a fitted effect of over 55% in size; further: potency means the concentration at half of the fitted maximal effect)
In short: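 MDA-kb2 breast carcinoma cells carrying MMTV-luciferase (AR/GR responsive) were co-treated with compounds and the agonist R1881 for 16 h at 37C. Inhibition read as ONE-Glo luminescence; CellTiter-Fluor fluorescence measured in parallel for cytotoxicity.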

Androgen receptor (Homo sapiens), sequence (P10275 whole entry, looked up): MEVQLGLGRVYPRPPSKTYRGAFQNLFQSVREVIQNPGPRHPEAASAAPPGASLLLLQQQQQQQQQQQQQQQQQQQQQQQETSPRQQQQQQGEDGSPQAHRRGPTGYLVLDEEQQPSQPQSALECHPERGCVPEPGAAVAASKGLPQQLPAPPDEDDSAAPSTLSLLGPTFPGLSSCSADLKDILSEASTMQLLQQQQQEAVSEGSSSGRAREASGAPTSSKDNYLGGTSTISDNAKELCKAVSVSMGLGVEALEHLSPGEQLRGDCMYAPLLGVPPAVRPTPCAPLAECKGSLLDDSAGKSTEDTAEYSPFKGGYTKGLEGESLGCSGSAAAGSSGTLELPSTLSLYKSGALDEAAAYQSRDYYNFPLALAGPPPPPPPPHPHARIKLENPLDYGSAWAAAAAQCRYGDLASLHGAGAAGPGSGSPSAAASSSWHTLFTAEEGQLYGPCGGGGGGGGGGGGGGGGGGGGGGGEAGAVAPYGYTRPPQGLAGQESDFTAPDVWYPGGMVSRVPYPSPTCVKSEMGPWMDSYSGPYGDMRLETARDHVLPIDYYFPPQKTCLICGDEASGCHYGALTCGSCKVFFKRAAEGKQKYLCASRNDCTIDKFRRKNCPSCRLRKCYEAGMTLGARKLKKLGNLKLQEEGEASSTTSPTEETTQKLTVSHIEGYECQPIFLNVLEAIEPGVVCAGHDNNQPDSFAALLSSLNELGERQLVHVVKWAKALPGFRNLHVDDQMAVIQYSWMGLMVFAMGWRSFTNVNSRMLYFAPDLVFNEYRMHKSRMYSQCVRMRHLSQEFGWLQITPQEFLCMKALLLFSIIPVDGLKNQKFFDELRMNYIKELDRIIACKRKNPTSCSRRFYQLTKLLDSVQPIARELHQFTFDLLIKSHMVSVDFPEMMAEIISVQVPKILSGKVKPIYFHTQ
Estrogen receptor (Homo sapiens), sequence (P03372 whole entry, looked up): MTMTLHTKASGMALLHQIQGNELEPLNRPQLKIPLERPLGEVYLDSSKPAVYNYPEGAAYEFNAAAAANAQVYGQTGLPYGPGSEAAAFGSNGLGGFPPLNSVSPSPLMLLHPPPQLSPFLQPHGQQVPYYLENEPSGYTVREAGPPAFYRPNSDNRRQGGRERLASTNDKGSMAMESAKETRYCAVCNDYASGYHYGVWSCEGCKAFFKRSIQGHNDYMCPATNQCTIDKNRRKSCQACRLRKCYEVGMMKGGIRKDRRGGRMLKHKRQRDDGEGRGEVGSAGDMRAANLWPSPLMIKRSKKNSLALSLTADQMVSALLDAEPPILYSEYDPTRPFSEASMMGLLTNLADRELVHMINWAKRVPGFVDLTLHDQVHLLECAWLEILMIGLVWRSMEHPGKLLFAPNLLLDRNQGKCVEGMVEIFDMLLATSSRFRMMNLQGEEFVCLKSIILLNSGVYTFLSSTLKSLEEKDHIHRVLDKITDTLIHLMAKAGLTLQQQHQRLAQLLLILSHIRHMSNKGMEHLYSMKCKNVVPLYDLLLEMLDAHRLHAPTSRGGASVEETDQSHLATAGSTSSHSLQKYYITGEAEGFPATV
Aromatase (Homo sapiens), sequence (P11511 whole entry, looked up): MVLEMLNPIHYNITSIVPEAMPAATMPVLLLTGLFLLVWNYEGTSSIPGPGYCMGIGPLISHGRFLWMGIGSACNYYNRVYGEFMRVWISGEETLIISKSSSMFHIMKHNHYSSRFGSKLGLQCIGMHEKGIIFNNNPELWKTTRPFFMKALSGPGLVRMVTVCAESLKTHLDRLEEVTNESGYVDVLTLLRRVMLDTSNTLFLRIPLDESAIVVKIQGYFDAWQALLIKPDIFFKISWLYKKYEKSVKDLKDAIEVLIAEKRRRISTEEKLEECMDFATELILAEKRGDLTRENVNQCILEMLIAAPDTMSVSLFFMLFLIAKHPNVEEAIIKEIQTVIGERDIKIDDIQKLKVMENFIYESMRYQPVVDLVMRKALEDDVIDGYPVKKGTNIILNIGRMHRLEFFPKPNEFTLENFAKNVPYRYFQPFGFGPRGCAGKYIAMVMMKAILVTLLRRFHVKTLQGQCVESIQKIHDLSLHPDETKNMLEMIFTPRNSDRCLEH

SMILES | Potency [1] | Potency [2] | Potency [3] | Potency [4] | Potency [5] | Potency [6] | Potency [7] | Potency [8] | Potency [9] | Potency [10] | Potency [11] | Potency [12] | Potency [13] | Potency [14] | Potency (Aromatase (Homo sapiens)) | Potency [15] | outcome [16] | Potency [17] | Potency [18]
CC(=O)OCCC1CCCCC1 | inactive | inactive | inactive | inactive | inactive | inactive | inactive | inactive | inactive | inactive | inactive | inactive | inactive | inactive | inactive | inactive |  |  | 
NC(=O)CCCCC(N)=O | inactive | inactive | inactive | inactive | inactive | inactive | inactive | inactive | inactive | inactive | inactive | inactive | inactive | inactive | inactive | inactive |  |  | 
CC1CCC(C(C)CS)CC1S (centres undefined) | 49 µM (active) | inactive | inactive |  | inactive | inactive |  | inactive |  | inactive |  |  |  | inactive | inactive | inactive | inactive | inactive | inactive
CN=C(N)NC(=O)Nc1c(C)cccc1C | inactive | inactive | inactive | inactive | inactive |  |  |  | inactive | inactive | inactive | inactive | inactive |  | inactive | inactive |  |  | 
CCc1ccc(C)cc1 | inactive | inactive | inactive |  | inactive |  | inactive | inactive |  | inactive |  |  |  | inactive | inactive | inactive | inactive | inactive | inactive
Cc1cc(CCC(=O)OCCOCCOCCOC(=O)CCc2cc(C)c(O)c(C(C)(C)C)c2)cc(C(C)(C)C)c1O | inactive | 26.6 µM (active) | 23.7 µM (active) |  | inactive | inactive |  | inactive |  | inactive |  |  |  | inactive | inactive | inactive |  |  | 
Cc1cccc2sc(N)nc12 | inactive | inactive | inactive | inactive | inactive | inactive |  | inactive | inactive | inactive | inactive | inactive | inactive | inactive | inactive | inactive |  |  | 
COc1ccc(CCN(C)CCCN2CCc3cc(OC)c(OC)cc3CC2=O)cc1OC | inactive | inactive | inactive | inactive | inactive | inactive | inactive | inactive | inactive | inactive | inactive | inactive | inactive | inactive | inactive | inactive |  |  | 
Cc1cccc(C)c1NC(=O)c1cc(S(N)(=O)=O)c(Cl)cc1O | inactive | inactive | inactive | inactive | inactive | inactive |  | inactive |  |  |  |  |  | inactive | inactive | inactive |  |  | 
COc1ccc2nc(S(=O)Cc3ncc(C)c(OC)c3C)[nH]c2c1 (centres undefined) | inactive | 26.6 µM (active) and inactive | 26.6 µM (active) | inactive | inactive | inactive | inactive | inactive | inactive | inactive | inactive | inactive | inactive | inactive | inactive | inactive |  |  | 
Cc1ccccc1S(N)(=O)=O | inactive | inactive | inactive | inactive | inactive | inactive | inactive | inactive |  | inactive |  |  |  | inactive |  |  |  |  | 
Cc1ccc(Nc2c(F)cccc2Cl)c(CC(=O)O)c1 | inactive | inactive | inactive | inactive | inactive | inactive | inactive | inactive | inactive | inactive | inactive | inactive | inactive | inactive | inactive | inactive |  |  | 
CNS(=O)(=O)c1cc(C(=O)N2CCC(CCN3C4CCC3CC(n3c(C)nc5ccccc53)C4)(c3cccc(F)c3)CC2)c(Cl)cc1F (centres undefined) | 54.9 µM (active) | 5.45 µM (active) | 6.11 µM (active) | 15.5 µM (active) |  | 54.5 µM (active) |  |  |  | inactive |  |  |  | inactive | 68.6 µM (active) |  |  | inactive | 34.4 µM (active)
O=S(=O)(Cl)c1c(Cl)cccc1Cl | inactive | inactive | inactive | inactive | inactive | inactive |  |  | inactive | inactive | inactive | inactive | inactive | inactive | inactive | inactive | inactive | inactive | inactive
O=C(O)CCC(=O)OC[C@@H](NC(=O)C(Cl)Cl)[C@H](O)c1ccc([N+](=O)[O-])cc1 | inactive | inactive | inactive | inactive | inactive | inactive | inactive | inactive |  | inactive |  |  |  | inactive | inactive | inactive |  |  | 
CC(=O)N[C@@H](Cc1ccc(O)cc1)C(=O)O | inactive | inactive | inactive | inactive | inactive | inactive | inactive | inactive |  | inactive |  |  |  | inactive |  |  |  |  | 
Cc1ccc(NC(=O)N(C)C)cc1NC(=O)N(C)C | inactive | inactive | inactive | inactive | inactive |  | inactive | inactive | inactive | inactive | inactive | inactive | inactive | inactive | inactive | inactive |  |  | 
CC(CN(CCN(CC(C)OCCO)CC(C)OCCO)CC(C)OCCO)OCCO (centres undefined) | inactive | 10.5 µM (active) | 20.9 µM (active) | inactive | inactive | inactive | inactive | inactive |  | inactive |  |  |  | inactive | inactive | inactive |  |  | 
CNc1c2c(nn1C)CCCC2 | inactive | inactive | inactive | inactive | inactive | inactive |  | inactive | inactive | inactive | inactive | inactive | inactive | inactive | inactive | inactive |  |  | 

Reference: PubChem BioAssay (Tox21)
